An excerpt weighted towards active compounds, which were near 4.2% of everything screened.
Wnt bcat act: Wnt/beta-catenin pathway activators, primary screen, cell-based, plate reader, single point. activation, % at 9.35 µM. hit rate 1.2% among 300,000. Wnt/beta-catenin reporter cell assay, activator; in the data active means activation above about 30%, passing the limit was not always enough; inconclusive means no clear call, values can overlap the other calls;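 further: 0% = neutral control wells and 100% = positive control wells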
MITF act: activators of MITF-driven TRPM1 promoter reporter, primary screen, cell-based, SK-MEL-5, luciferase, single point; SK-MEL-5 TRPM1-promoter luciferase, 24 h; % of positive control, neutral wells = 0; hit rate 0.75% among 300,000; AID 588334, 2011; activation, % at 12.5 µM;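 active means mean activation of at least 80% with every replicate also reaching 80%; inconclusive means mean reaches 80% but some replicate falls short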;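 further: 0% = neutral control wells and 100% = parthenolide positive control wells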
esBAF inh: Bmi1 luciferase reporter increase in mESCs, primary screen, esBAF inhibitor project, mouse ES cells, Bmi1 luciferase knock-in, single point; 24 h; 100% = twice the neutral-well signal; reporter increase, % at 12.5 µM; hit rate 2% among 350,000; AID 602393, 2012; in the data active means activation above about 40%; inconclusive means no clear call, values can overlap the other calls;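 further: 0% = median of the plate's neutral control wells and 100% = double that signal; a rise in the Bmi1 reporter signal indicates esBAF inhibition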
AHR activator: AHR activators, primary screen, cell-based, luminescence, luciferase reporter, human | activation, % at 5 µM | Aryl hydrocarbon receptor (Homo sapiens), P35869 | AHR-responsive luciferase reporter cells | AID 2796, 2010 | hit rate 2.5% among 320,000; in the data active means activation above about 47%;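 further: 0% = vehicle wells and 100% = reference agonist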
Target sequence (P35869 whole entry, looked up): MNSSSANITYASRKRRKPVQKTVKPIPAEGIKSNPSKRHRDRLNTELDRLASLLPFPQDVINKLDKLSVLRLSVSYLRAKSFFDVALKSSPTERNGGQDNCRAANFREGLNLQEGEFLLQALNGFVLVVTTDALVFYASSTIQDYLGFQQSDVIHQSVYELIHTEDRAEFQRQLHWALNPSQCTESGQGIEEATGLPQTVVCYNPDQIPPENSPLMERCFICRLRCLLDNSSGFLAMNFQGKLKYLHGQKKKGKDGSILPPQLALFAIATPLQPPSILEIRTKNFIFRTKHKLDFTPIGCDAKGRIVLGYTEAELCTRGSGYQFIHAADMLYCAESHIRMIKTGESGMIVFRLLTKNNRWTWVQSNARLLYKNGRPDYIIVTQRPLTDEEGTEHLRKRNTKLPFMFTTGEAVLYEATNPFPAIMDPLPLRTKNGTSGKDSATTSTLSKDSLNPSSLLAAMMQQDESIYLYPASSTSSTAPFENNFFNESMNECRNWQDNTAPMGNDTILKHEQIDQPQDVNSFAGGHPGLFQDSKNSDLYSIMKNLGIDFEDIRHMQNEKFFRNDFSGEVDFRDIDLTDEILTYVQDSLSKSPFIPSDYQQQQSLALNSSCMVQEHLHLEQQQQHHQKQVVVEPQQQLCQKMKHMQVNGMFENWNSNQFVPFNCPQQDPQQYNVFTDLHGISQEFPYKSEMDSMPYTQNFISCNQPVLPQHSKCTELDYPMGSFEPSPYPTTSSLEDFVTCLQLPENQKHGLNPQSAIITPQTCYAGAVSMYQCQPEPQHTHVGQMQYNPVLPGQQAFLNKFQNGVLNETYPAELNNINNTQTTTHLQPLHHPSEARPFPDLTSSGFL
FXN GAA850 act: FXN promoter activators, primary screen, cell-based, luciferase luminescence, HEK293 lucGAA850. HEK293 lucGAA850 FXN promoter luciferase reporter, 24 h; percent of 10 µM SAHA response. activation, % at 6 µM. hit rate 0.56% among 360,000. AID 540364, 2011;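 active means activation above the average of all compounds screened plus 3 SD, cutoff fixed separately per campaign, cut at about 7.5% in these data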;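 further: 0% = DMSO wells and 100% = 10 µM SAHA wells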
Starred values were filed as active, the others as inactive; ? = inconclusive; . = no result shown.

SMILES	Wnt bcat act	MITF act	esBAF inh	AHR activator	FXN GAA850 act
O=C(NCc1ccccc1)c1cc(-c2cccc(O)c2)on1	20	.	68*	11	3
Cn1c(C(C#N)/C(=N\S(=O)(=O)c2cccs2)c2ccccc2)nc2ccccc21 (stereo not given)	.	-6	3	79*	-1
C#Cc1ccc([C@H]2C=C(C(=O)OCC=C)O[C@@H](OCc3ccc(CO)cc3)C2)cc1	-3	-6	10	11	1
CCCC(=O)Nc1sc2c(c1C#N)CCCC2	.	70	53*	13	4
O=C(c1cc(-c2cccc(Cl)c2)on1)N1CCN(c2ccccc2)CC1	9	2	-7	-7	1
Brc1ccc(C2=CC(c3ccco3)n3nnnc3N2)cc1 (stereo not given)	18	1	.	52*	2
COc1ccc(NC(=O)c2cc3ccccc3cc2OC)cc1OC	-1	21	.	5	5
Cc1cccc2cc(COC(=O)COc3ccccc3)c(=O)[nH]c12	.	-11	0	1	1
N#C[C@H]1[C@H](c2ccc(-c3ccccc3F)cc2)[C@@H](CO)N1C(=O)C1CCOCC1	.	.	-3	.	.
C=CCNC(=O)/C=C/c1cccs1	-2	2	6	-3	3
COc1ccc(S(=O)(=O)Nc2ccc3c(c2)C(=O)N([C@@H](C)CO)C[C@@H](C)[C@H](CN(C)Cc2ccc(C(F)(F)F)cc2)O3)cc1	.	.	2	.	.
CCc1noc(C)c1C(=O)Nc1nc2ccc(F)cc2s1	22	57	.	52*	6
Cc1ccc(C)c(NC(=O)c2cc3ccccn3n2)c1	50*	45	33	-2	6
Oc1ccccc1-c1cc(C(F)(F)C(F)F)[nH]n1	15	17	30	1	3
CCc1nnc(NC(=O)c2ccc3ncsc3c2)s1	34*	45	27	18	4
CC(C)OC(=O)c1cc2ccccc2[nH]1	9	49	66*	-4	2
CCOC(=O)c1c(N)sc(C(=O)Nc2ccccc2F)c1C	16	69	20	18	3
CC(=O)c1ccc(N2Cc3ccccc3C2=NC(=O)c2cccs2)cc1	?	94*	7	-3	4
CNc1cccc(-c2cccc(O)c2)n1	5	.	53*	.	1
CCC(C)Nc1nc(N)c([N+](=O)[O-])c(Nc2ccccc2OC)n1 (stereo not given)	5	.	.	69*	4
CC(=O)c1ccc(N=Nc2ccc(N(C)C)cc2)cc1	4	-3	-49	0	4
O=[N+]([O-])c1cccc(-c2nnn(C34CC5CC(CC(C5)C3)C4)n2)c1	.	71	50*	3	1
CCCC(=O)Nc1ccc(NC(=O)c2cc3ccccc3o2)c(OC)c1	2	64	53*	18	5
C=C1C(=O)C=C[C@]2(C)C[C@@H]3OC(=O)[C@](C)(O)[C@H]3C[C@@H]12	43*	-93	9	-2	-12
COc1ccc(-c2cc(-c3ccccc3O)[nH]n2)cc1OC	.	.	87*	10	7
SMILES	Wnt bcat act	MITF act	esBAF inh	AHR activator	FXN GAA850 act
CO[C@H]1CN(C)C(=O)c2cc(NC(=O)Nc3ccccc3F)ccc2OC[C@@H](C)N(C)C[C@@H]1C	.	.	3	.	.
COc1ccc(-c2nn(-c3ccccc3)cc2CO)cc1OC	-2	6	6	51*	-1
COc1ccc(C(=O)Nc2ccc3nc(C)c(C)nc3c2)cc1	8	36	62*	4	1
CSCCC(=O)N1CCCC(CO)(CCCc2ccccc2)C1 (stereo not given)	0	.	-8	6	1
Cc1cc(C(=O)Nc2cccc3c2O[C@@H](CN(C)Cc2ccc(Oc4ccccc4)cc2)[C@H](C)CN([C@H](C)CO)C3=O)n(C)n1	.	.	-2	.	.
C[C@H](NC(=O)[C@@H]1[C@@H](CO)[C@@H]2Cn3c(cccc3=O)[C@@H]2N1Cc1cccnc1)c1ccccc1	.	.	0	.	.
Cc1ccccc1C(=O)N/N=C/c1ccc(Sc2ccccn2)o1	-3	9	.	23	3
Fc1ccccc1Nc1nc(NCc2ccco2)nc(N2CCOCC2)n1	-6	12	2	54*	6
O=C(Nc1ccccc1)C1CC(=O)N(Cc2ccccc2)C1 (stereo not given)	-2	-9	0	8	4
CC(=O)c1cccc(Nc2cc(C)nc3c(C)cc(C)cc23)c1	.	3	.	56*	-2
OCCn1cnc2c(SCc3ccccc3)ncnc21	3	33	35	.	1
Cc1ccc(OCCn2c(=O)sc3ccccc32)cc1	23	92*	76*	37	4
Oc1ccc(-c2nc3ccccc3s2)cc1	47*	46	-29	55*	3
O=C1/C(=C\c2ccncc2)CCc2ccccc21	4	4	-2	2	2
C[C@H](CO)N1C[C@H](C)[C@H](CN(C)C)Oc2ccc(NC(=O)Cc3cn(C)c4ccccc34)cc2C1=O	.	.	0	.	.
Cn1cnc2cc(NCc3ccccc3Cl)ccc21	14	?	51*	8	5
COc1ccc(-c2[nH]c(-c3ccc(SC)cc3)nc2SCC(=O)Nc2nccs2)cc1	-1	12	.	52*	-1
CCOc1ccc(-c2n[nH]c(C(=O)NN)c2C)cc1	13	9	55*	17	3
COc1ccccc1C1CCN(c2ccc([N+](=O)[O-])c(OC)c2)CC1	2	34	55*	-1	2
CCOC(=O)c1c(C)oc2c1C(=O)c1ccccc1C2=O	1	-95	49*	14	3
Cc1cccc(C2NC(=O)c3ccccc3N2)c1 (stereo not given)	-3	.	.	.	1
CN1CCCN(C(=O)c2cc(-c3cccc4ccccc34)nc3ccccc23)CC1	47*	8	-4	2	2
COc1ccc(-c2nnc(-c3ccc(N(C)C)cc3)o2)cc1	.	65	37	8	2
COc1cc2c(cc1NC(=O)COC(=O)[C@@H](NC(=O)c1ccccc1)C(C)C)oc1ccccc12	6	18	27	49*	1
OCc1cccc(-c2csc(C(O)c3ccccc3)n2)c1 (stereo not given)	-1	.	41*	.	0
Cc1cc(C)c(S(=O)(=O)/N=C2/C=C(SCC(=O)O)C(=O)c3ccccc32)cc1C	.	-50	.	.	0
C[C@@H]1CN([C@@H](C)CO)C(=O)c2cc(NS(C)(=O)=O)ccc2O[C@H]1CN(C)Cc1ccc(Cl)c(Cl)c1	.	.	2	.	.

Assay outcomes deposited in PubChem by several laboratories.
